# Shown are actives, neighbours in structure and some others; about 0.84% of the full set was active somewhere.
# TbHK1 inh – T. brucei hexokinase 1 inhibition; hit rate 0.11% among 220,000; AID 1430; inhibition, % at 10 µM; recombinant TbHK1, G6PDH-coupled NADH A340;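 active = inhibition of 50% or more in the single-dose primary screen; inactive = inhibition below 50%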
# p97 ATPase inh – human p97 ATPase inhibition. P55072. recombinant p97 ATPase, Kinase-Glo ATP luminescence, 3 h. inhibition, % at 8 µM. hit rate 0.42% among 220,000; in the data active = inhibition above about 15%;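 also: 0% = DMSO vehicle and 100% = wells lacking enzyme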
# Redox H2O2 prof – compounds producing H2O2 with reducing agent – biochemical, NIH compound library profiling, artefact control for MLSCN library redox annotation, primary screen. DTT-dependent redox cycling H2O2, phenol red/HRP absorbance; 100% = 100 µM peroxide control, 0% = buffer. activation, % at 10 µM. hit rate 0.03% among 200,000;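 active = activation of at least 50% relative to the plate's high and low controls in the primary single-dose screen; inactive = activation below 50%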;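 also: compound incubated with DTT at 0.8 mM final as the reducing agent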
# S1P3 antag-1 – antagonists of human S1P3 receptor; Q99500; CHO S1P3 NFAT-BLA reporter, FRET fluorescence, antagonist mode; inhibition, % at 4.98 µM; hit rate 0.27% among 170,000; AID 485;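 active = inhibition above the plate cutoff, the mean inhibition of test wells on that plate plus 3 SD, cut at about 28% in these data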;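 also: cells challenged with S1P at its EC80 of 0.8 µM; blue over green emission ratio from cleaved BLA substrate after 4 h stimulation; 0% = S1P-stimulated wells and 100% = unstimulated DMSO-only wells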
# Target sequence (Q99500 whole entry, looked up): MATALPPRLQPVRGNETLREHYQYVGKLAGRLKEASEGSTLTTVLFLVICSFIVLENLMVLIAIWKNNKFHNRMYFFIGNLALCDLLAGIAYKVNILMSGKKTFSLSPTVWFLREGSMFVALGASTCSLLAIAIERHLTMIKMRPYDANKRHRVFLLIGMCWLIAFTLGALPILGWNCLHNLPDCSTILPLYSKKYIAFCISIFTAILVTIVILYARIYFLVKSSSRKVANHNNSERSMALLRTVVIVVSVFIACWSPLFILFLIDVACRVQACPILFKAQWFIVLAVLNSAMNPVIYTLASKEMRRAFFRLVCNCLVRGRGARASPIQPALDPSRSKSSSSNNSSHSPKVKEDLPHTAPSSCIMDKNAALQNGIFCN
# G6PDH counter – inhibits Leuconostoc G6PDH, flagging false hits in G6PDH-based assays. Purified L. mesenteroides G6PDH, diaphorase/resazurin coupled fluorescence, 45 min. inhibition, % at 5 µM. hit rate 0.12% among 200,000; in the data active = inhibition above about 50%
# S1P3 antag-2 – confirmation of human S1P3 receptor antagonists; shares compounds with S1P3 antag-1; CHO S1P3 NFAT-BLA reporter, FRET, antagonist mode; inhibition, % at 4.98 µM; hit rate 30% among 240; AID 1429;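 active = inhibition above the hit threshold that was computed for the earlier primary screen, cut at about 30% in these data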;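 also: 0% = S1P-stimulated wells and 100% = unstimulated DMSO-only wells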
# Active calls of the source: *; · = no result given.
SMILES,TbHK1 inh,p97 ATPase inh,Redox H2O2 prof,S1P3 antag-1,G6PDH counter,S1P3 antag-2
Cc1cccn2c(=O)c3cc(C(=O)NC4CCS(=O)(=O)C4)sc3nc12 (configuration not stated),-15,1,-2,-35,-2,·
Cc1ccccc1-n1nc2c(c1NC(=O)c1cccc(F)c1)CS(=O)C2 (configuration not stated),-1,3,-2,-23,-5,·
O=C(NCCCn1ccnc1)C1CC2CCC1C2 (configuration not stated),-5,-8,1,·,-4,·
CCCC(=O)Nc1ccc(Nc2ccccc2)cc1,33,-3,-1,101*,7,-7
O=[N+]([O-])c1cc(Cl)c2cccnc2c1O,2,1,1,-7,46,·
Nc1ccc2nc3c(=O)n(C4CCCCC4)c(=O)[nH]c3nc2c1,-16,11,·,30*,·,13
CC(=O)Nc1nc2ccccc2n1Cc1ccccc1Cl,-7,5,·,20,·,·
c1ccc(Cc2nnc3n2N=C(c2ccccc2)CS3)cc1,-2,5,0,29*,11,-10
CCOC(=O)C1=C(C)OC(N)=C(C#N)C1c1cc2ccccc2nc1N1CCCCC1 (configuration not stated),-10,-9,0,·,7,·
COc1ccc(-n2c(C)cc(/C=N/Nc3nnc(C)n3N)c2C)cc1,-4,0,-1,31*,-19,-14
C=CCOc1nc2c(c(=O)n(C)c(=O)n2C)n1Cc1c(Cl)cccc1Cl,9,2,2,·,9,·
Cc1ccc2cc(/C=N/Nc3nc4ccccc4[nH]3)c(Cl)nc2c1,-10,2,1,46*,-28,8
Cn1c(SCc2ccccc2)nnc1-c1ccc2nonc2c1,-9,2,·,30*,·,-11
O=C(c1ccccc1)c1ccc2c(c1)OCCOCCOCCOCCO2,-19,8,·,29*,·,-14
CCCOc1ccc(-c2nc(C#N)c(NCC3CCCO3)o2)cc1 (configuration not stated),-20,-9,0,·,-2,·
S=C(NCc1ccco1)N1CCN(c2ccc(Cl)cc2)CC1,12,-2,-1,4,9,·
CCCCSc1nnc(CSc2ncccn2)n1C,-2,6,0,29*,8,-5
CC1(C)CC(N2CCCC2)=CC(=[N+]2CCCCCC2)C1,-37,0,0,-12,13,·
O=NN(CCc1ccncc1)c1ccc(OCc2ccccc2)cc1,-1,0,0,33*,-4,14
CCCCCCCCCCn1c2c(c(=N)c3c1CCC3)CCC2,16,-4,-8,·,0,·
CCOc1ccc(OCC)c(NC(=O)CCSCCc2ccccn2)c1,-3,-7,1,9,2,·
CC(C)c1ccc(NCCC(=O)c2cccs2)cc1,-1,2,0,30*,3,4
CC(=O)Nc1ccc(NC(=O)CCC(=O)NCCO)cc1,35,6,2,12,4,·
Cc1ccc(-c2cn3nc(-c4ccccc4)c(-c4ccccc4)nc3n2)cc1,1,5,·,50*,·,9
COC(=O)c1ccc(-n2nnnc2SCc2ccccc2OC)cc1,2,1,0,-15,1,·
SMILES,TbHK1 inh,p97 ATPase inh,Redox H2O2 prof,S1P3 antag-1,G6PDH counter,S1P3 antag-2
O=C(CCC1CCCC1)Nc1ccc([N+](=O)[O-])cn1,-9,-1,0,32*,1,-2
Cc1cc(SCC(=O)Nc2ccc(O)cc2)n2ncc(-c3ccccc3)c2n1,-16,5,·,4,·,·
Cc1sc(NC(=O)C2C3CCC(O3)C2C(=O)O)nc1-c1ccc(CC(C)C)cc1 (configuration not stated),-1,-4,0,106*,-4,-15
CCCCN(C)CC(O)Cn1cc(/C=C/C(=O)c2cccs2)c2ccccc21 (configuration not stated),3,0,2,33*,1,16
C=CCNCC(=O)N1N=C(c2ccc3ccccc3c2)CC1c1ccc(OC)cc1 (configuration not stated),-7,-3,0,31*,10,2
O=C(c1cc(C(=O)N2CCOCC2)c2nc3ccccc3n2c1)c1cc(Cl)cc(Cl)c1O,-22,-2,·,31*,·,-18
